Test results: PubChem BioAssay (EPA / NIEHS)
Active and inactive are the calls of the source. Rule for the calls: active = hit-call score of the fitted dose curve at least 0.9, where 1 is the maximum; inactive = score below 0.9.

Assays:
[1] = ATG_CRE_CIS: Attagene CIS-FACTORIAL HepG2 Assay for human cAMP Responsive Element (CRE) binding protein 3 (AID 2282926); conditions: HepG2 CRE cis-reporter, Attagene multiplexed mRNA; actives raise or lower the signal
Summary of the method: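 Induced reporter mRNA from a CRE cis element, measured in HepG2 among many multiplexed units at 24 h. Detection used RT-PCR plus capillary electrophoresis of fluorescent fragments; DMSO served as negative control.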

[2] = target: CCAAT/enhancer-binding protein beta (Homo sapiens) (UniProt P17676); experiment: ATG_C_EBP_CIS: Attagene CIS-FACTORIAL HepG2 Assay for human CCAAT/Enhancer Binding Protein (C/EBP) beta (AID 2282927); conditions: HepG2 Attagene cis-factorial transcription factor reporter; actives raise or lower the signal
Summary of the method: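 Endogenous C/EBPb-driven reporter transcripts measured in transfected human HepG2 cells at 24 h via RT-PCR and capillary electrophoresis of labelled fragments. Activity fitted in both directions relative to DMSO baseline.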

[3] = ATG_CMV_CIS: Attagene CIS-FACTORIAL HepG2 Assay for human CMV (Internal Marker) (AID 2282928); conditions: HepG2 CMV promoter reporter, transcription factor profiling; actives raise or lower the signal;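 note: endpoint acts as a background internal control marker rather than a target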
Summary of the method: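 Readout: fluorescent reporter cDNA fragments separated by capillary electrophoresis after RT-PCR and HpaI cut. Cells: HepG2 carrying transfected cis-promoter reporter constructs, dosed 24 h. Endpoint serves as background internal-marker control, fit bidirectionally versus DMSO.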

[4] = ATG_DR4_LXR_CIS: Attagene CIS-FACTORIAL HepG2 Assay for human Liver X Receptor (LXR), DR4 submotif (AID 2282929); conditions: HepG2 Attagene DR4 cis-reporter, mRNA transcription; actives raise or lower the signal
Summary of the method: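 DR4 cis-reporter in HepG2, 24 h exposure. Detection: RT-PCR, 6-FAM labelling, CE fragment analysis. Endpoint fitted bidirectionally, DMSO = baseline.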

[5] = target: Aryl hydrocarbon receptor (Homo sapiens) (UniProt P35869); experiment: ATG_Ahr_CIS: Attagene CIS-FACTORIAL HepG2 Assay for human Aryl Hydrocarbon Receptor (Ahr) (AID 2282930); conditions: HepG2 AhR cis-factorial reporter transcription; actives raise or lower the signal
Summary of the method: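 Reporter mRNA levels, quantified by RT-PCR and fluorescent capillary electrophoresis, reflect endogenous AhR transcriptional activity in HepG2 cells carrying transfected cis-promoter reporter constructs. Readout at 24 h post-dose; gain or loss fitted against DMSO baseline.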

[6] = ATG_AP_1_CIS: Attagene CIS-FACTORIAL HepG2 Assay for human Activator Protein 1 (AP-1) (AID 2282931); conditions: HepG2 Attagene cis-factorial AP-1 reporter mRNA; actives raise or lower the signal
Summary of the method: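 Cis-regulated reporter units transiently expressed in HepG2 report endogenous transcription-factor activity. Signal: reporter mRNA at 24 h, via RT-PCR and fluorescent capillary electrophoresis. Endpoint derived by bidirectional fitting, DMSO as negative control.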

[7] = ATG_BRE_CIS: Attagene CIS-FACTORIAL HepG2 Assay for human Bone Morphogenetic Protein (BMP) Response Element (BRE) (AID 2282933); conditions: HepG2 BMP response element reporter, Attagene transcription factor profiling; actives raise or lower the signal
Summary of the method: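 Read-out: reporter mRNA induction quantified by RT-PCR and capillary electrophoresis after 24 h chemical exposure of transfected HepG2 cells. Endogenous factor activity on the BMP response element; gain or loss fitted against DMSO baseline.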

[8] = target: Retinoic acid receptor alpha (Homo sapiens) (UniProt P10276); experiment: ATG_DR5_RAR_CIS: Attagene CIS-FACTORIAL HepG2 Assay for human Retinoic Acid Receptor Alpha (RARE), DR5 submotif (AID 2282934); conditions: HepG2 Attagene cis-factorial RARE DR5 reporter, mRNA; actives raise or lower the signal
Summary of the method: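 Reporter transcripts from a DR5-regulated unit, measured via RT-PCR plus capillary electrophoresis, reflect endogenous RAR activity in transiently transfected human HepG2 liver cells. Exposure lasted 24 h; gain or loss of signal scored against DMSO.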

[9] = target: Transcription factor E2F1 (Homo sapiens) (UniProt Q01094); experiment: ATG_E2F_CIS: Attagene CIS-FACTORIAL HepG2 Assay for human E2F Transcription Factor 1 (AID 2282935); conditions: HepG2 Attagene cis-reporter, E2F reporter RNA transcripts; actives raise or lower the signal
Summary of the method: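 Gain or loss of reporter transcript, fitted against DMSO, reflects E2F1-driven transcription. Transiently transfected HepG2 dosed 24 h before RNA isolation. Quantified by fluorescent RT-PCR products separated by capillary electrophoresis.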

[10] = ATG_E_Box_CIS: Attagene CIS-FACTORIAL HepG2 Assay for human Enhancer Box (E-box) (AID 2282936); conditions: HepG2 E-box cis-reporter transcription, actives raise or lower the signal
Summary of the method: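 E-box-driven reporter transcripts measured in transiently transfected HepG2 after 24 h exposure: RNA reverse-transcribed, PCR-amplified, fluorescently labelled, digested and resolved by capillary electrophoresis. Gain or loss relative to DMSO.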

[11] = ATG_M_61_CIS: Attagene CIS-FACTORIAL HepG2 Assay for M61 Transcription Factor (Internal Marker) (AID 2282937); conditions: HepG2 Attagene CIS-FACTORIAL M61 internal marker reporter; actives raise or lower the signal
Summary of the method: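 Background-control endpoint: HepG2 cells with cis-regulated reporter constructs, 24 h exposure, reporter mRNA detected via fluorescent primer extension and capillary electrophoresis; values from bidirectional fitting with DMSO baseline.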

[12] = ATG_EGR_CIS: Attagene CIS-FACTORIAL HepG2 Assay for human Early Growth Response 1 (EGR1) (AID 2282938); conditions: HepG2 Attagene CIS-FACTORIAL EGR reporter mRNA; actives raise or lower the signal
Summary of the method: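 Endpoint derived by bidirectional fitting versus DMSO vehicle. Method: cis-promoter reporter units transfected into HepG2, 24 h dosing, RNA isolation, RT-PCR with 6-FAM primer extension and HpaI digestion, then capillary electrophoresis fluorescence detection.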

[13] = ATG_M_19_CIS: Attagene CIS-FACTORIAL HepG2 Assay for M19 Transcription Factor (Internal Marker) (AID 2282939); conditions: HepG2 Attagene CIS-FACTORIAL M19 internal marker reporter; actives raise or lower the signal
Summary of the method: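 Readout: fluorescent reporter-transcript fragments by capillary electrophoresis after RT-PCR. Human HepG2 liver cells carried transfected MRTU constructs reporting endogenous transcription-factor activity; exposure 24 h. Gain or loss of signal fitted relative to DMSO.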

[14] = ATG_Ets_CIS: Attagene CIS-FACTORIAL HepG2 Assay for human Erythroblast Transformation Specific (ETS) (AID 2282941); conditions: HepG2 ETS cis-reporter transcription, actives raise or lower the signal
Summary of the method: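 RT-PCR/capillary electrophoresis fluorescence read-out of reporter mRNA; HepG2 transient multi-reporter transfection; 24 h compound exposure; gain or loss of signal fitted bidirectionally relative to DMSO.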

[15] = target: Hepatocyte nuclear factor 3-beta (Homo sapiens) (UniProt Q9Y261); experiment: ATG_FoxA2_CIS: Attagene CIS-FACTORIAL HepG2 Assay for human Forkhead box A2 (FOXA2) (AID 2282942); conditions: HepG2 cis-reporter transcription factor activity, 24 h; actives raise or lower the signal
Summary of the method: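 Measured: reporter mRNA induction or loss in HepG2 transiently carrying multiple cis-regulated reporter units, 24 h after dosing. Quantified by RT-PCR plus capillary electrophoresis, normalised to DMSO.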

[16] = ATG_FoxO_CIS: Attagene CIS-FACTORIAL HepG2 Assay for human Forkhead box O (FoxO) (AID 2282943); conditions: HepG2 Attagene cis-reporter, FoxO element, mRNA; actives raise or lower the signal
Summary of the method: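 Endogenous transcription factor activity read from multiplexed cis-promoter reporter transcripts in transiently transfected HepG2, 24 h after dosing. Reporter RNA measured via RT-PCR plus capillary electrophoresis of FAM-labeled products; gain or loss relative to DMSO.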

[17] = ATG_GATA_CIS: Attagene CIS-FACTORIAL HepG2 Assay for human GATA Binding Protein (AID 2282944); conditions: HepG2 GATA cis-element reporter, Attagene multiplex mRNA; actives raise or lower the signal
Summary of the method: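 Read-out: fluorescent reporter mRNA fragments resolved by capillary electrophoresis after RT-PCR. Human liver HepG2 cells carried transiently transfected cis-regulated reporter constructs; chemicals incubated 24 h; gain or loss of signal fitted relative to DMSO.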

[18] = ATG_GLI_CIS: Attagene CIS-FACTORIAL HepG2 Assay for human Zinc Finger Protein GLI1 (AID 2282945); conditions: HepG2, Attagene cis-factorial reporter mRNA, GLI element; actives raise or lower the signal
Summary of the method: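 Bidirectional curve fits relative to DMSO, using reporter mRNA levels from RT-PCR plus capillary electrophoresis. Cells were HepG2 transiently carrying cis-regulated reporter constructs, harvested 24 h after dosing.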

[19] = ATG_AP_2_CIS: Attagene CIS-FACTORIAL HepG2 Assay for human Activator Protein 2 (AP-2) (AID 2282932); conditions: HepG2 AP-2 cis-reporter, Attagene transcription factor profiling; actives raise or lower the signal
Summary of the method: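 Endogenous transcription factor activity is reported through transfected multiplex reporter constructs in HepG2, after 24 h of compound exposure. Transcripts were quantified by RT-PCR and capillary electrophoresis of fluorescent fragments. Bidirectional fit against DMSO.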

[20] = ATG_ERE_CIS: Attagene CIS-FACTORIAL HepG2 Assay for Estrogen Response Element (ERE) (AID 2282940); conditions: HepG2 ERE cis-reporter, Attagene RNA transcript; actives raise or lower the signal
Summary of the method: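 Readout: reporter mRNA induction by RT-PCR, FAM-labelled primer extension, HpaI digestion and capillary electrophoresis, 24 h after dosing transfected HepG2 cells. Endogenous transcription factors act on cis-element-regulated reporters. Gain or loss fitted against DMSO.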

Measured: AC50

Hepatocyte nuclear factor 3-beta (Homo sapiens), sequence (Q9Y261 whole entry, looked up): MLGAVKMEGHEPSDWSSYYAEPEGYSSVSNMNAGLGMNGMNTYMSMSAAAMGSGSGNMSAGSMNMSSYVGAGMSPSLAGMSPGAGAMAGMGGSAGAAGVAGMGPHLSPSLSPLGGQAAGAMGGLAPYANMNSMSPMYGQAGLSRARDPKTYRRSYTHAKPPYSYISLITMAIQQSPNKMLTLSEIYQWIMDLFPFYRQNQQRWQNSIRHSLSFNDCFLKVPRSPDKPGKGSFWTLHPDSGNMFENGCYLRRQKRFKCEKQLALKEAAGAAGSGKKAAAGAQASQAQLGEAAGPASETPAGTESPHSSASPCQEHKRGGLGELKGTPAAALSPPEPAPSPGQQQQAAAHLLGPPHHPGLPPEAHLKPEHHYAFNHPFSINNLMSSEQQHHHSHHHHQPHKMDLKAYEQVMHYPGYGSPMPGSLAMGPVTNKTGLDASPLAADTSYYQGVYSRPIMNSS
CCAAT/enhancer-binding protein beta (Homo sapiens), sequence (P17676 whole entry, looked up, the tested form may be a part): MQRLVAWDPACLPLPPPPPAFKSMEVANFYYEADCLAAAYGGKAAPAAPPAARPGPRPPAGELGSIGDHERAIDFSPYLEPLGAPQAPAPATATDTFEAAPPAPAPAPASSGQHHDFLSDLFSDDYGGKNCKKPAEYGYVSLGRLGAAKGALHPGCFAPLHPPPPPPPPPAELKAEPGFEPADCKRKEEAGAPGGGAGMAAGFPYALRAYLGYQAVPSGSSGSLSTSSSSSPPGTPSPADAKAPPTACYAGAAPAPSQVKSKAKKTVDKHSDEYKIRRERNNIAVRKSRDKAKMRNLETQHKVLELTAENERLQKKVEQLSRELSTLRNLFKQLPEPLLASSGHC
Retinoic acid receptor alpha (Homo sapiens), sequence (P10276 whole entry, looked up): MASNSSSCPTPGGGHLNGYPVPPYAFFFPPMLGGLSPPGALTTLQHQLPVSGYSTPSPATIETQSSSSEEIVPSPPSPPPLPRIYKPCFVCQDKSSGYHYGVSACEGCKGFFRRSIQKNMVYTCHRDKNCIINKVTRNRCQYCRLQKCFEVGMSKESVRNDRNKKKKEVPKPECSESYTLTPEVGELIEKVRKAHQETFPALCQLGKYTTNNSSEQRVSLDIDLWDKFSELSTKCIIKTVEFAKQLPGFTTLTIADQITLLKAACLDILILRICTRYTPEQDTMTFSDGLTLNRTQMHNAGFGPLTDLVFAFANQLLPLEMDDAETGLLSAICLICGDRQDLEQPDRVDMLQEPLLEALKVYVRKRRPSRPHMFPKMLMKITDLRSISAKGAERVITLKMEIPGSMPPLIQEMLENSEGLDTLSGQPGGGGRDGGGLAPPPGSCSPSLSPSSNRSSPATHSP
Aryl hydrocarbon receptor (Homo sapiens), sequence (P35869 whole entry, looked up): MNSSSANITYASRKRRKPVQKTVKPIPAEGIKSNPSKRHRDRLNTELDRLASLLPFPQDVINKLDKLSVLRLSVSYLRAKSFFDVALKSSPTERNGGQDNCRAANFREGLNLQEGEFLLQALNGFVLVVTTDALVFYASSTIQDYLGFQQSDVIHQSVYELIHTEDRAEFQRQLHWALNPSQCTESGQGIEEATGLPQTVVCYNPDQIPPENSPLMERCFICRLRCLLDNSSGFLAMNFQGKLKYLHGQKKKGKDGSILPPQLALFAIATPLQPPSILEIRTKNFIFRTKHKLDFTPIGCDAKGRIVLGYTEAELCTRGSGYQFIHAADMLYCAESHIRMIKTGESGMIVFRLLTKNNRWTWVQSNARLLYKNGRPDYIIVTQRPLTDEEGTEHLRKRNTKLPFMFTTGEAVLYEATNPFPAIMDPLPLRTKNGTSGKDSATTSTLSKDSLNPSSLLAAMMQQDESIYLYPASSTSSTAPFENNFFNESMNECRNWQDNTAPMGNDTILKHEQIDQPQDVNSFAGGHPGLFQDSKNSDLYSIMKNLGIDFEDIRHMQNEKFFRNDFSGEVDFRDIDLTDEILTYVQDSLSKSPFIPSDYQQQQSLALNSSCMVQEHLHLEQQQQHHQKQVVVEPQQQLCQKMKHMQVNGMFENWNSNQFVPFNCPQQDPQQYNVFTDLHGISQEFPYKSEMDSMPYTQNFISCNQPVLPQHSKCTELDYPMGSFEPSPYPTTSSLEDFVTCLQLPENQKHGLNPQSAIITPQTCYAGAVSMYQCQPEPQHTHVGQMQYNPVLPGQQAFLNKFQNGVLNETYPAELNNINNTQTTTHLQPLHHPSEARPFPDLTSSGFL
Transcription factor E2F1 (Homo sapiens), sequence (Q01094 whole entry, looked up): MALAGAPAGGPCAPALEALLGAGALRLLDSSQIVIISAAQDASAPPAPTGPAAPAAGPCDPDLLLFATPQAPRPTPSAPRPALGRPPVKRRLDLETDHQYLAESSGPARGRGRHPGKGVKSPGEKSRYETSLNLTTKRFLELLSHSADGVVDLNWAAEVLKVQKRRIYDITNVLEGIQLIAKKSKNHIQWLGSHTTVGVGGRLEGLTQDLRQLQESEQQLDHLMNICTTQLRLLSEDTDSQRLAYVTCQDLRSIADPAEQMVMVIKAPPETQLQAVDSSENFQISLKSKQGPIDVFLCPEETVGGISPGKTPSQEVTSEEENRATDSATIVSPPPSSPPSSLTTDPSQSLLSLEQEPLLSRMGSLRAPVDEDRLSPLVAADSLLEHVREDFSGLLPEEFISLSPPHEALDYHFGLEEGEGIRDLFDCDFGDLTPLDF

CC(=O)CC(=O)Nc1ccc(C)cc1C
not listed: [19] | [20]
inactive: all other assays above

CCCCCCC(O)CCCCCCCCCCC(=O)O (configuration not stated)
not listed: [19] | [20]
inactive: all other assays above

CC1CCC(C(C)C)C(O)C1 (configuration not stated)
not listed: [16] | [18] | [19] | [20]
inactive: all other assays above

CCCC(=O)C(CC)Sc1ccoc1C (configuration not stated)
active: [1] 25.7 µM | [20] 88.9 µM
not listed: [6]
inactive: all other assays above

CN(C)CCOC(C)(c1ccccc1)c1ccccn1 (configuration not stated)
not listed: [9] | [19] | [20]
inactive: all other assays above

OCCc1ccccc1
not listed: [10] | [19] | [20]
inactive: all other assays above

CCCCCCCCN1CCCC1=O
active: [1] 151 µM
not listed: [6] | [20]
inactive: all other assays above

O=C(O)c1cccnc1C(=O)O
not listed: [6]
inactive: all other assays above
